SMILES strings stand for the structures. Records with an inconclusive call do not appear. Where a call stands in place of a potency, no number is given. Active and inactive are the calls of the source. Calls follow the shape of the dose curve; as a rule, active = well fitted inhibition curve with a large enough effect; inconclusive = small, poorly fitted or top-dose-only effect; inactive = flat fitted curve, though single readings scatter.

Sequence of RecQ-like DNA helicase BLM (Homo sapiens) (P54132 whole entry, looked up): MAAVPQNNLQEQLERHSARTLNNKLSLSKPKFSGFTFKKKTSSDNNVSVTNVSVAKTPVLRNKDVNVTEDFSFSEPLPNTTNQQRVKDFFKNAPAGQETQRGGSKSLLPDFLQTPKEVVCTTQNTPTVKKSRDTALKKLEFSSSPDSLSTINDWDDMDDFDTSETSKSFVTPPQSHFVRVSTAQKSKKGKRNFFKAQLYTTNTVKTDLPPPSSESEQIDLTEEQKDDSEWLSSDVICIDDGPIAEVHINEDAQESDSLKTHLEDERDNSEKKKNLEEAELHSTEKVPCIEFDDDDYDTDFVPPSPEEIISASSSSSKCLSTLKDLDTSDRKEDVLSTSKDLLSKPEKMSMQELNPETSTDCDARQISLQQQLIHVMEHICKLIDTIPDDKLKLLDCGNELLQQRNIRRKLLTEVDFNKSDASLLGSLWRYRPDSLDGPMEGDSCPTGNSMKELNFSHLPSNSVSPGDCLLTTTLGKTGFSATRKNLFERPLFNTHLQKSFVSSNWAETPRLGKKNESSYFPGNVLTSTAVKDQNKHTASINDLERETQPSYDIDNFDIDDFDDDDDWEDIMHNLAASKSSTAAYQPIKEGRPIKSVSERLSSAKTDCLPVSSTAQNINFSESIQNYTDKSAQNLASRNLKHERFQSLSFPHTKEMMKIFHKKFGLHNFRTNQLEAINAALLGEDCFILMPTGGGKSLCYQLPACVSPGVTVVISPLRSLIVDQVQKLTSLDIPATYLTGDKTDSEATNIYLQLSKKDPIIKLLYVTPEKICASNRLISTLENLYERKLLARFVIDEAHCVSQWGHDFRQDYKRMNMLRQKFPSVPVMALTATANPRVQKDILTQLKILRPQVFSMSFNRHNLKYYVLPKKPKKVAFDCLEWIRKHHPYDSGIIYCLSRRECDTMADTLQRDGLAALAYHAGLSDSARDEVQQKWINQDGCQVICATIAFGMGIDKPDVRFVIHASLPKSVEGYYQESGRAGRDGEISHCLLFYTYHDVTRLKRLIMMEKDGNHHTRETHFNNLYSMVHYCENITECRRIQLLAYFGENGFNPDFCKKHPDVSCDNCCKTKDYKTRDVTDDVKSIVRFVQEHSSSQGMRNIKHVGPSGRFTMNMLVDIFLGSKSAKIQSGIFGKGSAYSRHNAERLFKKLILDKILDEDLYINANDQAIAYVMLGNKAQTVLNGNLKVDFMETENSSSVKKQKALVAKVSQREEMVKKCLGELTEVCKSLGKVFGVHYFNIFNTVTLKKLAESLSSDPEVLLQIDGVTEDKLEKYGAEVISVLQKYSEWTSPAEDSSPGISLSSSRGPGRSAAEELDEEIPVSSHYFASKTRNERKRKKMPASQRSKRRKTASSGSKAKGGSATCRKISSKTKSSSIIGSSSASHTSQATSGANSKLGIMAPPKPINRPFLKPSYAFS

For the assay, the target named is RecQ-like DNA helicase BLM (Homo sapiens) (UniProt P54132). Kind of assay: qHTS for Inhibitors of Bloom's syndrome helicase (BLM): Helicase ATPase Orthogonal Confirmatory Assay for SAR. Particulars: purified BLM helicase ATPase activity assay; series mostly up to 57.1 µM. Summed up:
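Purified BLM (2 nM) in Tris-HCl pH 8.0 with MgCl2, DTT, Tween-20, preincubated 15 min with compound. Reaction with 200 nM ssDNA and 100 uM ATP ran 15 min; ADP-Glo luminescence, four-parameter Hill fit.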
With `O=C(Nc1cc(C(F)(F)F)cc(C(F)(F)F)c1)Nc1nnc(-c2ccncc2)s1`, the Potency entry is “inactive”.
For the compound `O=C(Nc1ccc(Cl)c(Cl)c1)Nc1nnc(-c2ccc(F)cc2)s1`, the Potency entry was “inactive”.
Take `O=C(Nc1ccc(Cl)c([N+](=O)[O-])c1)Nc1nnc(-c2ccncc2)s1`: the Potency was 1.82 µM (active).
Consider `Cc1cc(NC(=O)Nc2nnc(-c3ccncc3)s2)ccc1C#N`, for which the Potency was 1.29 µM (active).
Under `N#Cc1cc(NC(=O)Nc2nnc(-c3ccncc3)s2)ccc1F` stands 1.02 µM (active); under `Cc1cc(NC(=O)Nc2cccc(-c3ccncc3)n2)ccc1F`, “inactive”; under `CC(=O)c1cccc(NC(=O)Nc2nnc(-c3ccncc3)s2)c1`, “inactive”.
Under `O=C(Nc1ccc(-c2ccccc2)cc1)Nc1nnc(-c2ccncc2)s1` stands “inactive”; under `O=C(Nc1ccc(Cl)c(Cl)c1)Nc1nc(-c2ccncc2)cs1`, “inactive”; under `Cc1cc(NC(=O)Nc2nnc(C3CCCCC3)s2)ccc1Br`, “inactive”.
As for `O=C(Nc1ccc(F)c(C(F)(F)F)c1)Nc1nc(-c2ccncc2)cs1`, the entry is “inactive”; as for `CC(=O)c1ccc(NC(=O)Nc2nnc(-c3ccncc3)s2)cc1`, “inactive”.
For `CC(C)(C)c1ccc(-c2nnc(NC(=O)Nc3ccc4ccccc4c3)s2)cc1`, the Potency entry is “inactive”.
Turning to `O=C(Nc1ccc(Cl)c(Cl)c1)Nc1nnc(-c2ccncc2)o1`, the Potency result was “inactive”.
Under `O=C(Nc1ccc2ccccc2c1)Nc1nnc(-c2ccncc2)o1` stands “inactive”.
For the compound `CC(C)(C)NC(=O)Nc1nnc(-c2ccncc2)s1`, the Potency result is “inactive”.
On to `O=C(Nc1ccc2ccccc2c1)Nc1nnc(-c2ccccn2)s1`, for which the Potency entry was “inactive”.
In the case of `Cc1cc(Nc2c(Nc3nnc(-c4ccncc4)s3)c(=O)c2=O)ccc1Cl`, the Potency entry is “inactive”.
`CCOc1ccc(NC(=O)Nc2ccc(-c3nc4ccccc4[nH]3)cc2)cc1`: the Potency entry is “inactive”.
`O=c1c(Nc2ccc(Br)c(Br)c2)c(Nc2nnc(-c3ccncc3)s2)c1=O`: the Potency was 20.4 µM (active).
With `O=C(Nc1nnc(-c2ccncc2)s1)Oc1ccc2ccccc2c1`, the Potency was 32.4 µM (active).
Regarding `O=C(Nc1ccc(Cl)c(Cl)c1)Nc1nnc(C2CCCCC2)s1`, the Potency entry is “inactive”.
In the case of `O=C(Cc1ccc2ccccc2c1)Nc1nnc(-c2ccncc2)s1`, the Potency is 16.2 µM (active).
Under `O=C(Nc1ccc(Cl)c(Cl)c1)Nc1nnc(Br)s1` stands “inactive”; under `O=C(Nc1ccc2ccccc2c1)Nc1nnc(-c2ccc(Cl)cc2Cl)s1`, “inactive”.
As for `O=C(Nc1ccc(Cl)nc1)Nc1nnc(-c2ccncc2)s1`, the Potency was 1.62 µM (active).
For the compound `O=C(Nc1ccc(-c2nc3ccccc3[nH]2)cc1)Nc1ccc2occc2c1`, the Potency result is “inactive”.
For `O=C(Nc1ccc2sccc2c1)Nc1nnc(-c2cccnc2)s1`, the Potency entry is “inactive”.
Regarding `O=c1c(Nc2ccc(Cl)c(Cl)c2)c(Nc2nnc(-c3ccncc3)s2)c1=O`, the Potency is 6.46 µM (active).
For `Cc1ccc(-c2nnc(NC(=O)Nc3ccc4ccccc4c3)s2)cc1`, the Potency entry was “inactive”.
As to `O=C(Nc1ccc2ccccc2c1)Nc1nnc(-c2ccc(F)cc2)s1`, the Potency entry was “inactive”.
Take `O=C(Nc1ccc(F)c(C(F)(F)F)c1)Nc1ccc(-c2ccncc2)s1`: the Potency result was “inactive”.

These data come from PubChem BioAssay AID720549 (National Center for Advancing Translational Sciences (NCATS), 2013).
